Laboratory results taken from PubChem BioAssay AID1159580 (chemical genetic matrix, 2015).
Values joined by “and” are separate entries in the source; they are usually repeats but may differ in a detail not shown here. Identical values can stand only once. In all, about 5,500 compounds went through this assay and about 2,000 (36%) were called active. Another 18% or so got no clear call; they are omitted. Cut-off read from the data, not from the text of the source: active = normalized growth mostly below about 0.91 (no sharp cut-off); inconclusive = no clear call, values can overlap the other calls; inactive = mostly above about 0.92. The list shows a part of the results.

Assay: chemical genetic growth profiling, strain panel (AID 1159580);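 note: tested at 20 µM; growth read once vehicle control cultures reached saturation at 30 °C; 1 = growth at the plate median or of vehicle wells; lower values mean less growth of the strain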
Details: S. cerevisiae deletion strains, growth OD

Measured: normalized growth

O=C(O)CNCP(=O)(O)O
inactive: locus YAL013W, strain DEP1, active compounds read low 0.998 | locus YAL021C, strain ccr4, active compounds read low 1.04 | locus YAL026C, strain drs2, active compounds read low 1.02 | locus YAL030W, strain snc1, active compounds read low 1.02 | locus YBL061C, strain skt5, active compounds read low 1.01 | locus YBR009C, strain hhf1, active compounds read low 1.01 | locus YBR021W, strain FUR4, active compounds read low 0.992 | locus YBR023C, strain chs3, active compounds read low 1.02 | locus YBR171W, strain sec66, active compounds read low 1.04 | locus YBR229C, strain ROT2, active compounds read low 1 | locus YBR231C, strain swc5, active compounds read low 1.02 | locus YBR279W, strain paf1, active compounds read low 1.02 | locus YCL011C, strain gbp2, active compounds read low 1.02 | locus YCL016C, strain dcc1, active compounds read low 1.02 | locus YCL029C, strain bik1, active compounds read low 1.01 | locus YCL061C, strain MRC1, active compounds read low 1.01 | locus YCL069W, strain vba3, active compounds read low 1.02 | locus YCR088W, strain abp1, active compounds read low 1.01 | locus YDL005C, strain med2, active compounds read low 1.03 | locus YDL035C, strain GPR1, active compounds read low 1.02 | locus YDL040C, strain nat1, active compounds read low 1.02 | locus YDL074C, strain BRE1, active compounds read low 1.04 | locus YDL101C, strain DUN1, active compounds read low 1.02 | locus YDL134C, strain PPH21, active compounds read low 1.01 | locus YDL185W, strain tfp1, active compounds read low 1.01 | locus YDL192W, strain arf1, active compounds read low 1.01 | locus YDR001C, strain nth1, active compounds read low 1.01 | locus YDR069C, strain doa4, active compounds read low 1.02 | locus YDR101C, strain arx1, active compounds read low 1 | locus YDR137W, strain rgp1, active compounds read low 1.02 | locus YDR150W, strain NUM1, active compounds read low 0.997 | locus YDR159W, strain sac3, active compounds read low 1.02 | locus YDR162C, strain NBP2, active compounds read low 1 | locus YDR195W, strain ref2 1.01 | locus YDR297W, strain sur2, active compounds read low 1.01 | locus YDR318W, strain mcm21, active compounds read low 1.02 | locus YDR334W, strain swr1, active compounds read low 1.03 | locus YDR335W, strain msn5, active compounds read low 1.02 | locus YDR388W, active compounds read low 1.01 | locus YDR392W, strain spt3, active compounds read low 1.03 | locus YDR502C, strain sam2, active compounds read low 1.01 | locus YEL003W, strain gim4, active compounds read low 1.01 | locus YEL037C, strain rad23, active compounds read low 1.01 | locus YEL061C, strain CIN8 (second series), active compounds read low 1.02 | locus YEL061C, strain CIN8, active compounds read low 0.998 | locus YER015W, strain faa2, active compounds read low 1.02 | locus YER016W, strain bim1, active compounds read low 1.01 | locus YER110C, active compounds read low 1.02 | locus YER111C, strain swi4, active compounds read low 1.01 | locus YER155C, strain BEM2 (second series), active compounds read low 1.02 | locus YER155C, strain BEM2, active compounds read low 1.01 | locus YER167W, strain BCK2, active compounds read low 0.999 | locus YFR010W, strain ubp6, active compounds read low 1.02 | locus YGL078C, strain dbp3, active compounds read low 1.01 | locus YGL086W, strain mad1, active compounds read low 1 | locus YGL167C, strain pmr1, active compounds read low 1.02 | locus YGL173C, strain kem1, active compounds read low 1.01 | locus YGL227W, strain vid30, active compounds read low 1.02 | locus YGL240W, strain doc1, active compounds read low 1.02 | locus YGL248W, strain PDE1, active compounds read low 1.02 | locus YGL253W, strain hxk2, active compounds read low 1.01 | locus YGR078C, strain PAC10, active compounds read low 1.01 | locus YGR135W, strain pre9, active compounds read low 1.02 | locus YGR229C, strain SMI1, active compounds read low 1.02 | locus YGR252W, strain gcn5, active compounds read low 1.01 | locus YHR013C, strain ard1, active compounds read low 1.06 | locus YHR027C, strain rpn1, active compounds read low 1 | locus YHR030C, strain SLT2, active compounds read low 1.01 and 0.97 | locus YHR079C, strain IRE1 (second series), active compounds read low 1.01 | locus YHR079C, strain IRE1, active compounds read low 0.992 | locus YHR094C, strain hxt1, active compounds read low 1 | locus YHR129C, strain ARP1, active compounds read low 1.01 | locus YHR142W, strain chs7, active compounds read low 1.02 | locus YHR200W, strain rpn10, active compounds read low 1.01 | locus YIL066C, strain RNR3, active compounds read low 1.02 | locus YIL073C, strain SPO22, active compounds read low 1.08 | locus YIL125W, strain kgd1, active compounds read low 1.01 | locus YIR030C, strain dcg1, active compounds read low 1.01 | locus YJL092W, strain hpr5, active compounds read low 1.02 | locus YJL095W, strain BCK1 (second series), active compounds read low 1.01 | locus YJL095W, strain BCK1, active compounds read low 1.01 and 0.975 | locus YJL115W, strain asf1, active compounds read low 1.02 | locus YJL129C, strain trk1, active compounds read low 1.03 | locus YJL134W, strain LCB3, active compounds read low 1.01 | locus YJL154C, strain vps35, active compounds read low 1.02 | locus YJL164C, strain tpk1, active compounds read low 1.02 | locus YJL166W, strain qcr8, active compounds read low 1.02 | locus YJL168C, strain set2, active compounds read low 1.01 | locus YJL187C, strain SWE1 (second series), active compounds read low 1.01 | locus YJL187C, strain SWE1, active compounds read low 1.01 | locus YJR043C, strain POL32, active compounds read low 1.01 | locus YJR066W, strain TOR1, active compounds read low 0.926
